Screen size: about 340,000 compounds; about 2,800 (0.82%) were called active.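 How the source made its calls: active means B-score under library mean minus 4 SD, starting fluorescence ratio at most library mean plus 5 SD; inactive means the rest.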 For the sample, actives were picked, then their nearest neighbours and some compounds at random.
These compounds were tested against Potassium channel subfamily K member 3 (Homo sapiens) (UniProt O14649) (assay: human KCNK3 channel inhibitors, primary screen, CHO cells, FluxOR thallium flux, B-score (AID 602410;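 on B-score: more negative B-score means stronger inhibition of thallium flux through KCNK3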)). Settings: FluxOR fluorescence, at 10 µM; stronger effect = lower value.
Potassium channel subfamily K member 3 (Homo sapiens), sequence (O14649 whole entry, looked up): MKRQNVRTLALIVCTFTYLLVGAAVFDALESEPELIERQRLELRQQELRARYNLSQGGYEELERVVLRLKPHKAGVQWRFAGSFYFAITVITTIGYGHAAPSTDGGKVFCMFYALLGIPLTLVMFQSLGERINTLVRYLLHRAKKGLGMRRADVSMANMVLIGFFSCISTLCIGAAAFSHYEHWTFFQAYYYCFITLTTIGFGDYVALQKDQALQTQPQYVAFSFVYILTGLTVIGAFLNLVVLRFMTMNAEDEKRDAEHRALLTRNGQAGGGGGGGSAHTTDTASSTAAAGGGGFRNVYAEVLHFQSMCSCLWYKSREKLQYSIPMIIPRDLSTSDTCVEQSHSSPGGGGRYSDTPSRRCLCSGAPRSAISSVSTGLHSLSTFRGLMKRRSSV
For `O=C(N/N=C/c1cccc(O)c1)c1cc2c(ccc3ccccc32)o1`, the B-score was “inactive”.
`C/C(=N/NC(=O)c1ccc(Br)o1)c1ccc(C)o1` was tested, and the B-score was “inactive”.
In the case of `COc1ccc(S(=O)(=O)NCCOc2ccccc2)cc1F`, the B-score is reported as “inactive”.
For `O=C(C(c1ccccc1)c1ccccc1)N1CCN(CC(O)COc2ccccc2)CC1` (centres undefined), the B-score was “inactive”.
`CC(Oc1ccccc1[N+](=O)[O-])C(=O)N/N=C/c1ccoc1` (centres undefined) was tested, and the B-score was “inactive”.
For `O=S(=O)(NC1CCCCC1N1CCCCC1)c1ccc(Cl)cc1` (centres undefined), the B-score was “inactive”.
For `O=C(NCc1ccco1)C(=O)c1cn(CC(=O)N2CCCCCC2)c2ccccc12`, the B-score was “inactive”.
With `Cc1cccc2cc(CN(Cc3nnnn3Cc3ccccc3)C3CCCC3)c(=O)[nH]c12` the B-score was -10.8 (active).
In the case of `COC(=O)c1sc(SC)c(S(=O)(=O)C(C)C)c1N/N=C(\C#N)S(=O)(=O)c1ccccn1`, the B-score is reported as “inactive”.
With `CN1CCN(CCCNC(=O)c2cc3c(=O)oc4ccccc4c3s2)CC1` the B-score was “inactive”.
For `COCCCNCCOCCOc1ccc(Cl)cc1Br`, the B-score was “inactive”.
In the case of `CCc1cc(C(c2ccccc2OC)N2CCOCC2)c(NC(=O)c2ccccc2)s1` (centres undefined), the B-score is reported as -8.97 (active).
In the case of `Cc1onc(-c2ccccc2)c1C(=O)N=C(N)c1ccc(Cl)cc1`, the B-score is reported as “inactive”.
In the case of `O=C(NC1=CC(=O)c2ccccc2C1=O)c1ccccc1`, the B-score is reported as “inactive”.
With `CCC1CCCCN1C(=S)NC(=O)c1ccco1` (centres undefined) the B-score was “inactive”.
With `COc1ccc(C(F)(F)F)cc1N/C=C\c1nnnn1-c1ccc(C)cc1` the B-score was “inactive”.
With `O=C(NCCCN1CCOCC1)c1cc2c(s1)CCC2` the B-score was “inactive”.
With `COc1ccc(Nc2ncnc3sc(-c4ccccc4)cc23)c(OC)c1` the B-score was -12 (active).
With `COc1ccccc1CN1CCN(C(c2ccccc2)c2ccccc2)CC1` the B-score was “inactive”.
In the case of `N/C(Cc1ccc([N+](=O)[O-])cc1)=N\OC(=O)COc1ccc2ccccc2c1`, the B-score is reported as -8.91 (active).
`CCOC(=O)C1CCN(C(=O)C2CCN(S(=O)(=O)CC)CC2)CC1` was tested, and the B-score was “inactive”.
With `N#Cc1nc(Cc2cccc3ccccc23)oc1NCc1ccc2c(c1)OCO2` the B-score was -13.5 (active).
`CC1(C)Cc2ccccc2-c2nnc(-c3cccc(O)c3)n21` was tested, and the B-score was “inactive”.
With `CSCc1cc(N2CCOCC2)nc(SCc2ccc(Cl)cc2Cl)n1` the B-score was “inactive”.
In the case of `COc1ccc(Cl)cc1C=CC=Nc1ccc(S(N)(=O)=O)cc1`, the B-score is reported as “inactive”.
For `CCOC(=O)c1c(N)sc2c1CCCC2=O`, the B-score was “inactive”.
With `O=C(CSc1nc(Nc2ccccc2)nc(N2CCOCC2)n1)Nc1cc(Cl)ccc1O` the B-score was -11.6 (active).
With `Cn1ccnc1-c1nnn(-c2ccc(F)cc2)n1` the B-score was “inactive”.
`CC(C(=O)NC1CCCC1)N(c1ccc(Oc2ccccc2)cc1)S(C)(=O)=O` (centres undefined) was tested, and the B-score was “inactive”.

From PubChem BioAssay AID602410 (Johns Hopkins Ion Channel Center, 2012)
